This note sets out measurements from PubChem BioAssay.

Activity calls are given as the source filed them.

Assay [1] deals with Plasmodium falciparum Sir2 (PF13_0152, Sir2A). Nature of the assay: pfSir2 binders on small-molecule microarrays, primary screen, biochemical, small-molecule microarray, 635 nm fluorescence (AID 1098).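 Also: score merges spot fluorescence intensity with its signal-to-noise ratio.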 The note with it: small-molecule microarray binding, fluorescence 635 nm; higher = more signal.
Assay [2] can be described thus: small-molecule microarray binders of probe aDKK1, primary screen, biochemical, biotinylated probe, 635/667 nm fluorescence (AID 1099).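 Also: score merges 667nm spot fluorescence with signal to noise across triplicate slides; reference of the scale not given here.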 Conditions: higher = more signal.
Assay [3] is described as follows: small-molecule microarray binders of probe aCHRDL2, primary screen, biochemical, biotinylated probe, 635/667 nm fluorescence (AID 1100). Conditions: higher = more signal.
A short description of assay [4]: splicing luciferase reporter signal modulators, primary screen, spliceosome inhibition project, cell-based, HEK293, splice +/- reporter (AID 1101).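 Also: HEK293 cells carrying a splicing-competent luciferase reporter gene; test concentration not given here.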 The note with it: luminescence, 24 h, higher = more signal, called active from +8 up or from −8 down.
For assay [5], the target named is Fibroblast growth factor 10 (Homo sapiens) (UniProt O15520). Nature of the assay: FGF10 binders on small-molecule microarrays, primary screen, biochemical, small-molecule microarray, 635 nm fluorescence (AID 1102). The note with it: FGF10 binding, fluorescence 635 nm, higher = more signal.
Assay [6] relates to glycogen synthase kinase-3 (GSK3A per assay name; protocol says GSK3B). Kind of assay: GSK3 binders on small-molecule microarrays, primary screen, biochemical, small-molecule microarray, 635 nm fluorescence, GSK3A (AID 1103). Also: the record names both GSK3A and GSK3B. Conditions: small-molecule microarray binding, fluorescence 635 nm; higher = more signal.
In assay [7] the target is Epidermal growth factor receptor (Homo sapiens) (UniProt P00533). Kind of assay: EGFR binders on small-molecule microarrays, primary screen, biochemical, small-molecule microarray, 635 nm fluorescence (AID 1104).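 Also: score merges 667 nm emission intensity with spot signal to noise over triplicate slides.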 Conditions: EGFR binding, higher = more signal.
Assay [8] has as its target Follistatin-related protein 3 (Homo sapiens) (UniProt O95633). Kind of assay: FSTL3 binders on small-molecule microarrays, primary screen, biochemical, small-molecule microarray, 635 nm fluorescence (AID 1105).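 Also: score merges emission near 667 nm and signal to noise per printed spot across three slides.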 Conditions: FSTL3 binding, higher = more signal.
The target in assay [9] is Dickkopf-related protein 1 (Homo sapiens) (UniProt O94907). Nature of the assay: DKK1 binders on small-molecule microarrays, primary screen, biochemical, small-molecule microarray, 635 nm fluorescence scan (AID 1106).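 Also: score merges emission near 667 nm with signal to noise over three replicate slides.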 Conditions: DKK1 binding, higher = more signal.
For assay [10], the system named is Inhibin beta A chain (activin A). Nature of the assay: INHBA (activin A) binders on microarrays, primary screen, biochemical, small-molecule microarray, 635 nm fluorescence scan (AID 1107).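 Also: mouse activin A protein probed at 4.33 µg/mL on printed slides; score merges bound-protein fluorescence near 667 nm with spot signal-to-noise.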 Conditions: small-molecule microarray binding, higher = more signal.

Sequence of Fibroblast growth factor 10 (Homo sapiens) (O15520 whole entry, looked up): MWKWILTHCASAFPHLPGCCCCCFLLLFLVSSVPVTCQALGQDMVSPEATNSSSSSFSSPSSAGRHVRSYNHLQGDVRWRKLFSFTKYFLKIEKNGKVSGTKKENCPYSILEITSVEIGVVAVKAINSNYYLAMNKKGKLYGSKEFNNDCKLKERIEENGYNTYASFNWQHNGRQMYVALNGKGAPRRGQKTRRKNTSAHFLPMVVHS
Sequence of Dickkopf-related protein 1 (Homo sapiens) (O94907 whole entry, looked up): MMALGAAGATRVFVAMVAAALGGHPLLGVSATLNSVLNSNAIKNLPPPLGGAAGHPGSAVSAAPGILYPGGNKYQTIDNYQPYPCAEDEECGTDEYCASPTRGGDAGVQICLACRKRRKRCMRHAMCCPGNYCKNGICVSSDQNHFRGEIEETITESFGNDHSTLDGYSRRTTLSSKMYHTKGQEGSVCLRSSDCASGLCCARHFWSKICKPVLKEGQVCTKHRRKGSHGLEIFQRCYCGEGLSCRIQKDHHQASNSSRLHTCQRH
Sequence of Follistatin-related protein 3 (Homo sapiens) (O95633 whole entry, looked up): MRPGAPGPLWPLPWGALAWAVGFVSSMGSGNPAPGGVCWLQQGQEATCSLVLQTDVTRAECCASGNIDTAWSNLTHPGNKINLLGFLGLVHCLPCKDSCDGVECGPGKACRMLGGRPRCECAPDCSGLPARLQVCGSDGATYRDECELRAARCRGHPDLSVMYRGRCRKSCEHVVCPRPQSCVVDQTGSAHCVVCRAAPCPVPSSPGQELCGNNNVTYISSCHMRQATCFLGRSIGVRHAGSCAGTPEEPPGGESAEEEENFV
Sequence of Epidermal growth factor receptor (Homo sapiens) (P00533 whole entry, looked up): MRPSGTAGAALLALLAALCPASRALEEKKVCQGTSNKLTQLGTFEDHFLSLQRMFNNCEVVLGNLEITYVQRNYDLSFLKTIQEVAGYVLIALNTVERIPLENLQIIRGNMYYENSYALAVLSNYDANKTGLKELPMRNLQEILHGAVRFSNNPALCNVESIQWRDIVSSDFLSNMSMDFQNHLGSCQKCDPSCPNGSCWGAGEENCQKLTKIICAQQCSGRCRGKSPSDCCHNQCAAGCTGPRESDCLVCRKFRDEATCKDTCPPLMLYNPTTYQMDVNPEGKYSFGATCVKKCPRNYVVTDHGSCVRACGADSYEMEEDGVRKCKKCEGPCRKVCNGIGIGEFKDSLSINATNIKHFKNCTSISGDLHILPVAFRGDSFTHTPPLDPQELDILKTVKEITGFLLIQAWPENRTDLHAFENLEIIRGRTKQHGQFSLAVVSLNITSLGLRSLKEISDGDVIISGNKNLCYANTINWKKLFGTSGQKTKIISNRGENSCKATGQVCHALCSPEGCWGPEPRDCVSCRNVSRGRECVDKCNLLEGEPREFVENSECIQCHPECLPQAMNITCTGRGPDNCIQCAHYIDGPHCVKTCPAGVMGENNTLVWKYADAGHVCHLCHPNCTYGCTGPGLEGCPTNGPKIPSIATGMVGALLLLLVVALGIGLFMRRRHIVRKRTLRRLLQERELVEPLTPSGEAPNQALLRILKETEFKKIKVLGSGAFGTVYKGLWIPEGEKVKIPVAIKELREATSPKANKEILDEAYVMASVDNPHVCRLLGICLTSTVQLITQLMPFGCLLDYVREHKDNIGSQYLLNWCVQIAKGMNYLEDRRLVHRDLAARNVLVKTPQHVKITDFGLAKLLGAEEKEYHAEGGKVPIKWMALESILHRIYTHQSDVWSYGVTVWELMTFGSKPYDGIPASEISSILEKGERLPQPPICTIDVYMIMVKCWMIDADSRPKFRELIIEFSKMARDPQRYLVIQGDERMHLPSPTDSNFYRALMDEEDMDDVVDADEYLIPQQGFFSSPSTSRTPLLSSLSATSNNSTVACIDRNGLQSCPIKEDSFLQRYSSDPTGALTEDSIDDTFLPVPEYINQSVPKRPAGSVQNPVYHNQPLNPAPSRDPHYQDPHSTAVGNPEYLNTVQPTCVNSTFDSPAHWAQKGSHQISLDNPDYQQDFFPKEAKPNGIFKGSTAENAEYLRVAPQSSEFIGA

As for `CCCCCCC#C[Si](O[C@H](c1ccccc1)c1cn([C@H](CO)Cc2ccccc2)nn1)(C(C)C)C(C)C`, the composite z-score is 0.984 in assay [1]; -0.35 in [2]; -0.101 in assay [3]; 0.629 in assay [5]; 0.166 in assay [6]; -0.525 in [7]. Besides, the composite z-score in assay [8] was -0.25; in assay [9] it was -0.15; in assay [10] it was -0.33. Moreover, the z-score in assay [4] was -0.77 (inactive).

Consider `O=C1O[C@H](c2ccccc2)[C@H](c2ccccc2)N2[C@H]1[C@@H](C(=O)Nc1nc3ccccc3s1)[C@]1(C(=O)Nc3ccc(C#CCCO)cc31)[C@H]2c1ccc(OCCO)cc1`, for which the composite z-score in assay [1] is 1.59; in assay [2], -0.198; in assay [3], -0.144; in assay [5] it was 1.33; in [6], 1.31; in assay [7], 0.468. The composite z-score amounted to 1.14 in assay [8], 0.379 in assay [9] and 0.408 in assay [10]. Also, the z-score in assay [4] was -0.0209 (inactive).

As for `COc1ccc(CCN2C(=O)[C@@]3(c4ccc([N+](=O)[O-])cc4)CC(=O)N(C4CCCCC4)[C@@H]3c3ccc(CO)cc32)cc1`, the composite z-score is 0.582 in assay [1]; 0.274 in assay [2]; 0.181 in [3]; 0.586 in assay [5]; 0.711 in assay [6]; -0.267 in assay [7]. The composite z-score is 1.2 in [8], 1.48 in assay [9] and 0.889 in assay [10]. Besides, the z-score in assay [4] was -0.0884 (inactive).

`COCCOC(=O)N1C(=O)[C@@]2(c3cc(C#Cc4ccc(OC)cc4)ccc31)[C@H](c1ccccc1OCCO)N1[C@H](c3ccccc3)[C@H](c3ccccc3)OC(=O)[C@H]1[C@@H]2C(=O)N1CCN(c2ncccn2)CC1`: the composite z-score in assay [1] is 0.864; in assay [2] it was -0.0148; in assay [3], 0.116; in assay [5] it was 0.743; in assay [6] it was 0.806; in assay [7], 0.339. Further, the composite z-score in assay [8] amounted to 0.369; in assay [9], 0.27; in assay [10], 0.345. In addition, in [4], the z-score is -0.0173 (inactive).

As to `CC(C)C[C@@H]1NC(=O)[C@H]2C[C@@H](C(=O)NCCCCCCN)[C@@H](c3ccc(O)cc3)N2C1=O`, the composite z-score in assay [1] stood at 1.59; in [2] it was 1.06; in assay [3] it was 0.808; in [5] it was 0.23; in assay [6], 0.247; in [7], 0.106. Also, the composite z-score came out at 0.69 in assay [8], 0.731 in [9] and 1.23 in [10]. In addition, the z-score in assay [4] is 0.823 (inactive).

For the compound `COc1ccc(COC2OC[C@]3(C)[C@H]4C5=C(CN3C(=O)OC(C)(C)C)[C@H](C)C(CO)C(CO)C5CC[C@@H]24)cc1` (stereo not given in full), the composite z-score in assay [1] is 1; in [2], 1.06; in [3], 0.983; in assay [5] it was 0.755; in [6], 1.3; in assay [7] it was -0.452. The results for the composite z-score in assay [8], in assay [9] and in assay [10] were 1.07, -0.432 and 0.797, respectively. For the same compound, the z-score in assay [4] was -0.807 (inactive).

In the case of `O=C1[C@H]2C=C(Br)[C@H](C[C@@H]2c2ccccc2)[C@@]12CO2`, the composite z-score in assay [1] is -0.0067; in assay [2], -0.217; in assay [3], -0.261; in [5], 0.774; in assay [6], 0.381; in assay [7] it was 0.513. The figures for the composite z-score in assay [8], in assay [9] and in assay [10] were 0.733, 0.765 and 0.648, respectively. Also, the z-score in assay [4] was 0.723 (inactive).

Consider `Cc1ccc(S[C@]2(C(=O)NCCN3CCOCC3)CC(=O)N(Cc3ccccc3Cl)[C@@H]2c2ccc(CO)cc2)cc1`, for which the composite z-score is 0.588 in assay [1]; -0.123 in assay [2]; 0.841 in assay [3]; 1 in [5]; -1.4 in [6]; -0.342 in assay [7]. For the same compound, the results for the composite z-score in assay [8], in assay [9] and in [10] were -0.51, -0.844 and 0.425, respectively. Further, in [4], the z-score was -1.38 (inactive).

For the compound `COC(=O)[C@@]1(Cc2ccc(F)cc2)[C@H]2c3cc(C(=O)N(C)C)n(Cc4ccc(S(C)(=O)=O)cc4)c3C[C@H]2CN1C(=O)c1ccccc1`, the composite z-score in [1] came out at 0.46; in [2] it was 0.883; in assay [3], 0.899; in assay [5] it was 1.35; in assay [6], 0.0364; in assay [7], 0.603. In addition, the values for the composite z-score in [8], in [9] and in [10] were 0.0567, -0.0071 and 0.95, respectively. In addition, in [4], the z-score was 0.895 (inactive).

In the case of `C=C(CCCC)C(=O)CC[C@H](OC(=O)c1cccnc1)c1ccccc1OCCO`, the composite z-score is 0.619 in assay [1]; -0.322 in [2]; 0.154 in assay [3]; 0.704 in assay [5]; -1.05 in assay [6]; -0.0934 in assay [7]. Besides, the composite z-score in [8] is 0.12; in assay [9], 0.137; in assay [10], 1.1. Also, in assay [4], the z-score was -0.637 (inactive).

On to `C=C(/C(=C/C[C@@H](OC(C)=O)c1ccc(OCCO)cc1)c1cnc2ccccc2c1)C(C)C`, for which the composite z-score in assay [1] is 1.2; in [2], -0.229; in assay [3], 0.0459; in assay [5], 0.528; in assay [6], -0.0912; in [7], -0.103. Also, the values for the composite z-score in assay [8], in [9] and in assay [10] were 0.77, 0.218 and 1.5, respectively. Moreover, the z-score in [4] is -0.837 (inactive).

Take `C=C(CCCC)C(=O)CC[C@@H](OC(=O)c1cccnc1)c1ccc(CO)o1`: the composite z-score was 1.15 in assay [1]; 0.0013 in assay [2]; -0.269 in assay [3]; 1.21 in [5]; 0.958 in [6]; 0.641 in assay [7]. Further, the values for the composite z-score in [8], in [9] and in [10] were 0.916, 0.576 and 1.3, respectively. Also, the z-score in [4] was 0.08 (inactive).

For `Cc1ccc(S[C@]2(C(=O)NCCN3CCOCC3)CC(=O)N(Cc3ccccc3)[C@@H]2c2ccc(CO)cc2I)cc1`, the composite z-score was 1.41 in assay [1]; 0.361 in [2]; 1.11 in [3]; -1.61 in assay [5]; -1.12 in assay [6]; -1.72 in [7]. Also, the composite z-score in assay [8] was -1.24; in [9], -1.51; in assay [10] it was 0.476. Further, in [4], the z-score was -1.88 (inactive).

As to `CCOC(=O)C[C@H]1[C@H](OC(=O)Cc2ccc3c(c2)OCO3)[C@@H](NC(=O)c2ccc(-c3ccccc3)cc2)c2cc(OCCCO)ccc2N1C(=O)c1ccc2ccccc2n1`, the composite z-score is -0.0119 in [1]; -0.319 in assay [2]; -0.486 in [3]; 0.556 in assay [5]; 0.28 in assay [6]; 0.468 in [7]. The composite z-score was 0.321 in assay [8], 0.434 in [9] and -0.0169 in assay [10]. Moreover, the z-score in assay [4] was -2.82 (inactive).

On to `CN1C(=O)C2C=CC(C(O)Cc3ccccc3)N(Nc3ccccc3)C2C1=O` (stereo not given), for which the composite z-score is 0.36 in [1]; 0.645 in assay [2]; 0.898 in assay [3]; 0.235 in [5]; -0.442 in [6]; -0.389 in [7]. The composite z-score in [8] was -0.0978; in assay [9], -0.549; in assay [10], 0.437. Further, the z-score in [4] is -0.00929 (inactive).

Regarding `CC1CC/C=C\[C@H]2OC34C=CCN(C(C)(C)C)C(=O)[C@H]3N(CCCCCCO)C(=O)[C@@H]4C2C(=O)O1` (stereo not given in full), the composite z-score is 2.05 in assay [1]; -0.0908 in assay [2]; 0.416 in [3]; 0.0444 in [5]; -0.615 in assay [6]; -0.777 in [7]. The results for the composite z-score in assay [8], in [9] and in assay [10] were -0.568, -0.957 and 1.13, respectively. In addition, the z-score in assay [4] is -0.0517 (inactive).
